Records with an inconclusive call do not appear. Calls of active or inactive are those of the source. How the source made its calls, unless noted: active means hit-call score of the fitted dose curve at least 0.9, where 1 is the maximum; inactive means score below 0.9.
What was measured:
[1] = target: Bile acid receptor (Homo sapiens) (UniProt Q96RI1); test: ATG_FXR_TRANS: Attagene TRANS-FACTORIAL HepG2 Assay for Farnesoid X Receptor (FXR) (AID 2282979; active means hit-call score of the fitted dose curve at least 0.9, where 1 is the maximum;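 further: hits raise reporter mRNA above DMSO so AC50 marks FXR activation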); conditions: HepG2 Attagene TRANS FXR-GAL4 reporter transcription
Outline: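 Reporter transcripts from transfected HepG2 cells were measured 24 h after dosing, using RT-PCR with capillary electrophoresis of 6-FAM-labelled fragments. The read-out reflects activity of exogenous FXR-Gal4 chimera on GAL4-UAS units, with induction relative to DMSO.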

[2] = target: Transcriptional activator Myb (Homo sapiens) (UniProt P10242); test: ATG_Myb_CIS: Attagene CIS-FACTORIAL HepG2 Assay for human Myeloblastosis (Myb) Proto-Oncogene Transcription Factor (AID 2282986); conditions: HepG2 Attagene CIS-FACTORIAL Myb reporter transcription; actives raise or lower the signal
Outline: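 HepG2 cells were transiently transfected with cis-regulated multiple reporter transcription units reflecting endogenous Myb activity, then exposed to compound for 24 hours. Reporter mRNA was measured by RT-PCR with capillary electrophoresis; bidirectional fitting versus DMSO baseline.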

[3] = target: Nuclear respiratory factor 1 (Homo sapiens) (UniProt Q16656); test: ATG_NRF1_CIS: Attagene CIS-FACTORIAL HepG2 Assay for human Nuclear Respiratory Factor 1 (NRF1) Orphan Gene (AID 2282987); conditions: HepG2 NRF1 cis-element reporter, Attagene multiplex; actives raise or lower the signal
Outline: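 HepG2 cells transiently transfected with multiple reporter transcription units under cis-regulatory promoter control, so endogenous transcription-factor activity is read. After 24 h compound exposure, reporter mRNA quantified by RT-PCR, fluorescent labelling, HpaI digestion and capillary electrophoresis; bidirectional fitting versus DMSO.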

[4] = ATG_NFI_CIS: Attagene CIS-FACTORIAL HepG2 Assay for human Nuclear Factor I (NFI) (AID 2282989); conditions: HepG2 cis-regulatory reporter, NFI response element transcription; actives raise or lower the signal
Outline: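 After transient transfection of HepG2 with cis-promoter reporter constructs and 24 h dosing, RNA is reverse-transcribed, amplified, 6-FAM end-labelled and HpaI-digested before capillary analysis. Bidirectional curve fitting against DMSO.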

[5] = target: Myc proto-oncogene protein (Homo sapiens) (UniProt P01106); test: ATG_Myc_CIS: Attagene CIS-FACTORIAL HepG2 Assay for human Myelocytomatosis (Myc) Proto-Oncogene Transcription Factor (AID 2282990); conditions: HepG2, Attagene cis-reporter transcription factor activity; actives raise or lower the signal
Outline: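 Transiently transfected HepG2 cells bearing cis-promoter reporter units for endogenous transcription factors; 24 h exposure. Reporter mRNA measured by RT-PCR, 6-FAM primer extension, HpaI cut and capillary electrophoresis; bidirectional fit relative to DMSO.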

[6] = ATG_NF_kB_CIS: Attagene CIS-FACTORIAL HepG2 Assay for human Nuclear Factor Kappa B (NF-kB) (AID 2282991); conditions: HepG2 Attagene cis-factorial NF-kB reporter mRNA; actives raise or lower the signal
Outline: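 HepG2 cells transiently transfected with multiplexed cis-element reporter units measuring endogenous transcription factor activity; reporter mRNA read 24 h after dosing by RT-PCR, fluorescent labelling, HpaI digestion and capillary electrophoresis. Bidirectional fit against DMSO baseline.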

[7] = ATG_NRF2_ARE_CIS: Attagene CIS-FACTORIAL HepG2 Assay for human Nuclear Factor Erythroid 2 Related Factor 2 (NFR2) response to Antioxidant Response Elements (ARE) (AID 2282992); conditions: HepG2 Attagene ARE/NRF2 reporter, transcription factor activity; actives raise or lower the signal
Outline: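 Readout: reporter mRNA quantified by RT-PCR plus FAM-labelled primer extension, HpaI digestion and capillary electrophoresis, 24 h after dosing transfected HepG2 cells. Gain or loss of signal is fitted bidirectionally against DMSO baseline.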

[8] = ATG_Oct_MLP_CIS: Attagene CIS-FACTORIAL HepG2 Assay for human Octamer-Binding Transcription Factor (Oct) (AID 2282993); conditions: HepG2 Attagene cis-factorial Oct reporter, mRNA; actives raise or lower the signal
Outline: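 Cells of the HepG2 line express promoter-controlled reporter sequences whose mRNA levels, after 24 h treatment, are measured by RT-PCR and capillary electrophoresis. Increases and decreases are scored relative to DMSO.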

[9] = target: Cellular tumor antigen p53 (Homo sapiens) (UniProt P04637); test: ATG_p53_CIS: Attagene CIS-FACTORIAL HepG2 Assay for human p53 Transcription Factor (AID 2282994); conditions: HepG2 p53 cis-element reporter, Attagene mRNA; actives raise or lower the signal
Outline: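 Read-out: reporter mRNA by RT-PCR plus capillary electrophoresis with fluorescence detection. Human HepG2 liver cells carried transfected multi-reporter cis-element constructs, dosed 24 h. Gain or loss of signal fitted bidirectionally against DMSO control.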

[10] = BSK_3C_TissueFactor: BioMAP Diversity Plus: 3C Assay for Tissue Factor Biomarker Activity (AID 2282997); conditions: BioMAP 3C HUVEC, tissue factor biomarker readout; actives raise or lower the signal
Outline: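 Tissue factor on primary human umbilical vein endothelium was read by ELISA 24 h after dosing, gain or loss relative to DMSO. Cytotoxicity ran alongside via SRB (0.1%, TCA-fixed, 560 nm).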

[11] = BSK_3C_uPAR: BioMAP Diversity Plus: 3C Assay for Urokinase-type plasminogen activator receptor (uPAR) Biomarker Activity (AID 2282998); conditions: BioMAP 3C HUVEC, uPAR biomarker ELISA; actives raise or lower the signal
Outline: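 Endothelial primary cells of human umbilical vein origin received test chemical; 24 h later uPAR was assayed by ELISA. Fitting was bidirectional, DMSO as negative control.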

[12] = BSK_3C_VCAM1: BioMAP Diversity Plus: 3C Assay for Vascular cell adhesion molecule 1 (VCAM1) Biomarker Activity (AID 2282999); conditions: BioMAP 3C HUVEC, VCAM1 ELISA, cytokine-stimulated; actives raise or lower the signal
Outline: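 HUVEC primary cells, 24 h compound exposure; VCAM-1 by ELISA; gain/loss of signal fitted bidirectionally vs DMSO baseline.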

[13] = BSK_4H_Eotaxin3: BioMAP Diversity Plus: 4H Assay for Eotaxin 3 Biomarker Activity (AID 2283000); conditions: primary human endothelial cells (HUVEC); actives raise or lower the signal
Outline: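 Human umbilical vein endothelial cells (BSK_4H system) dosed with test chemical; Eotaxin-3 (CCL26) measured by ELISA 24 h after dosing. Bidirectional curve fitting relative to DMSO negative control as baseline.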

[14] = target: Oxysterols receptor LXR-beta (Homo sapiens) (UniProt P55055); test: ATG_LXRb_TRANS: Attagene TRANS-FACTORIAL HepG2 Assay for human Liver X Receptor beta (LXRb) (AID 2282981; active means hit-call score of the fitted dose curve at least 0.9, where 1 is the maximum); conditions: HepG2 Attagene TRANS GAL4-LXRb reporter, mRNA
Outline: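 Readout: fluorescent reporter mRNA fragments resolved by capillary electrophoresis after RT-PCR. System: transiently transfected human HepG2, exogenous LXRb-Gal4 chimera driving GAL4-UAS reporter, 24 h dosing. Activity fitted upward against DMSO baseline.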

[15] = target: Hepatocyte nuclear factor 4-alpha (Homo sapiens) (UniProt P41235); test: ATG_HNF4a_TRANS: Attagene TRANS-FACTORIAL HepG2 Assay for human Hepatocyte Nuclear Factor 4 alpha (HNF4a) (AID 2282982; active means hit-call score of the fitted dose curve at least 0.9, where 1 is the maximum); conditions: HepG2 HNF4a transactivation reporter, mRNA readout
Outline: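 Transient MRTU transfection of HepG2, 24 h dosing. Readout: reporter mRNA via RT-PCR + capillary electrophoresis, fluorescence; activity fit upward relative to DMSO control.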

[16] = ATG_M_06_TRANS: Attagene TRANS-FACTORIAL HepG2 Assay for M06 Transcription Factor (Internal Marker) (AID 2282983; active means hit-call score of the fitted dose curve at least 0.9, where 1 is the maximum;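 further: reporter transcript level by RT-PCR then capillary electrophoresis fluorescence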); conditions: HepG2 Attagene TRANS M06 internal marker reporter
Outline: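 Background-control reporter readout: after 24 h chemical exposure of transiently transfected HepG2 (GAL4-UAS reporter units), mRNA quantified by RT-PCR with fluorescent labeling and capillary electrophoresis. Gain-of-signal fitting against DMSO baseline.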

[17] = ATG_M_32_TRANS: Attagene TRANS-FACTORIAL HepG2 Assay for M32 Transcription Factor (Internal Marker) (AID 2282984; active means hit-call score of the fitted dose curve at least 0.9, where 1 is the maximum;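 further: transcript level of a background control reporter unit measured by RT-PCR and capillary electrophoresis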); conditions: HepG2 Attagene TRANS M32 internal marker reporter
Outline: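 Read-out: fluorescent reporter cDNA fragments resolved by capillary electrophoresis after RT-PCR of total RNA. Transfected HepG2 cells were exposed to chemical for 24 h. Activity scored in the positive direction relative to DMSO.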

[18] = target: Nuclear receptor subfamily 4 group A member 2 (Homo sapiens) (UniProt P43354); test: ATG_NURR1_TRANS: Attagene TRANS-FACTORIAL HepG2 Assay for human Nuclear Receptor Related Protein 1 (NURR1) (AID 2282985; active means hit-call score of the fitted dose curve at least 0.9, where 1 is the maximum); conditions: HepG2 Attagene TRANS reporter, mRNA readout
Outline: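 Read-out: reporter mRNA induction by RT-PCR plus capillary electrophoresis with fluorescence detection, after 24 h dosing of transfected HepG2 cells. Exogenous NR-Gal4 chimera activity drives GAL4-UAS reporter; activity fitted upward versus DMSO.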

[19] = target: human Peroxisome Proliferator-activated Receptor alpha (PPARa), PPARA (gene 5465) (UniProt Q07869); test: ATG_PPARa_TRANS: Attagene TRANS-FACTORIAL HepG2 Assay for human Peroxisome Proliferator-activated Receptor alpha (PPARa) (AID 2283001; active means hit-call score of the fitted dose curve at least 0.9, where 1 is the maximum)
Outline: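 Transient HepG2 transfection, GAL4-UAS reporters, NR-Gal4 chimeras; 24 h compound exposure. Readout: reporter transcripts by RT-PCR, 6-FAM primer extension, HpaI digest, capillary electrophoresis. Positive direction vs DMSO baseline.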

[20] = target: Glucocorticoid receptor (Homo sapiens) (UniProt P04150); test: ATG_GR_TRANS: Attagene TRANS-FACTORIAL HepG2 Assay for human Glucocorticoid Receptor (GR) (AID 2282978; active means hit-call score of the fitted dose curve at least 0.9, where 1 is the maximum;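 further: activators score as hits since higher reporter transcript over DMSO is fitted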); conditions: HepG2 Attagene TRANS GR reporter, mRNA transcription
Outline: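 HepG2 cells transiently transfected with multiplexed reporter units in which chimeric NR-GAL4 proteins drive GAL4-UAS reporters; 24 h compound exposure. Reporter mRNA measured by RT-PCR, 6-FAM labelling, HpaI digestion and capillary electrophoresis; gain-of-signal fitted versus DMSO.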

Measured: AC50

Transcriptional activator Myb (Homo sapiens), sequence (P10242 whole entry, looked up): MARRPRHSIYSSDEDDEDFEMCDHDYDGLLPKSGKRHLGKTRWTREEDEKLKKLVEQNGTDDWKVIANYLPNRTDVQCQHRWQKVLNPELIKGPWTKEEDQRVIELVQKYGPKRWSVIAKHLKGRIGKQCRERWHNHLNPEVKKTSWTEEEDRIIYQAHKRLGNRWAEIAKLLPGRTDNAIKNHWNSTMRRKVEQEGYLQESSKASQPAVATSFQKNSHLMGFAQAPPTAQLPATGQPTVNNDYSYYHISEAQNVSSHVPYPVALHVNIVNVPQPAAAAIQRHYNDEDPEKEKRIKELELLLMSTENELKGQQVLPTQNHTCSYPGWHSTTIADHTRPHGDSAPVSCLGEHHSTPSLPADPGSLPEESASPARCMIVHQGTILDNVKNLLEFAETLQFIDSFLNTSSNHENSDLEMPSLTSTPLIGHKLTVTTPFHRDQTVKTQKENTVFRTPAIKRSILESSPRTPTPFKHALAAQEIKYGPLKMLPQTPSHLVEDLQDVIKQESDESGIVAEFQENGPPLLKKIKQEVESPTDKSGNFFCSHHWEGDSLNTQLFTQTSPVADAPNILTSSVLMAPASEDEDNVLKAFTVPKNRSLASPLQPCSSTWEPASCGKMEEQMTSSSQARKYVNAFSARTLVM
Glucocorticoid receptor (Homo sapiens), sequence (P04150 whole entry, looked up, the tested form may be a part): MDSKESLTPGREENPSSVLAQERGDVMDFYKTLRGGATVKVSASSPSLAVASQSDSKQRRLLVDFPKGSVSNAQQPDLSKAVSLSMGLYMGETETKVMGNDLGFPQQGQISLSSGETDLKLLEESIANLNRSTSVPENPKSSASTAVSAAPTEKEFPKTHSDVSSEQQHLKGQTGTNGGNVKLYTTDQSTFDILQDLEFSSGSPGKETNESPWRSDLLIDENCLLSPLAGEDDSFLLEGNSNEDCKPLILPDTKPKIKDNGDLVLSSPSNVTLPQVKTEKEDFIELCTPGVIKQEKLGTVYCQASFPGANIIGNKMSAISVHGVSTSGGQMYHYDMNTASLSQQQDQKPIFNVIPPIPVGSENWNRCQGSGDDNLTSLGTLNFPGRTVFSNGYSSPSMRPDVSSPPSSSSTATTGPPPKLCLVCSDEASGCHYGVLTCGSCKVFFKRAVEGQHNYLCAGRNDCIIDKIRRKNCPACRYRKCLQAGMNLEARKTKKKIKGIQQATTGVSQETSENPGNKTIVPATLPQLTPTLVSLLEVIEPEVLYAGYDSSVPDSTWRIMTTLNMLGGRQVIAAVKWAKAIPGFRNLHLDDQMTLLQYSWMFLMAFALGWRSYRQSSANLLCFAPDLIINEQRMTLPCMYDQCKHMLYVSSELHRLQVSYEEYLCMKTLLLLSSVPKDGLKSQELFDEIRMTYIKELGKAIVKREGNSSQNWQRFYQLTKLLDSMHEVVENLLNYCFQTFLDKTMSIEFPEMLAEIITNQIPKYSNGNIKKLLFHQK
human Peroxisome Proliferator-activated Receptor alpha (PPARa), PPARA (gene 5465), sequence (Q07869 whole entry, looked up, the tested form may be a part): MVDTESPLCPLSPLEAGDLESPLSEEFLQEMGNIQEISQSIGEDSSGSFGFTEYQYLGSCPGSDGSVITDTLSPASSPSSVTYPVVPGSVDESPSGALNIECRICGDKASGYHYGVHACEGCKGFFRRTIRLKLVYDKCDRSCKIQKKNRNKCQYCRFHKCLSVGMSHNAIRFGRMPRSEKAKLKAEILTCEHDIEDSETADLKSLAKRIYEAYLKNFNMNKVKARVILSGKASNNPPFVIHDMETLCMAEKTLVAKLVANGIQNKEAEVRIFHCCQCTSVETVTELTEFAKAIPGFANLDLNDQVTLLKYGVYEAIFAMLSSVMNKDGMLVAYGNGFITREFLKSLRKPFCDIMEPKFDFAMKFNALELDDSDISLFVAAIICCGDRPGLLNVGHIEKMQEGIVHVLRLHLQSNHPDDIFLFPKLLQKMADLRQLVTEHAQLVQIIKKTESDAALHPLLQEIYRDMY
Nuclear respiratory factor 1 (Homo sapiens), sequence (Q16656 whole entry, looked up): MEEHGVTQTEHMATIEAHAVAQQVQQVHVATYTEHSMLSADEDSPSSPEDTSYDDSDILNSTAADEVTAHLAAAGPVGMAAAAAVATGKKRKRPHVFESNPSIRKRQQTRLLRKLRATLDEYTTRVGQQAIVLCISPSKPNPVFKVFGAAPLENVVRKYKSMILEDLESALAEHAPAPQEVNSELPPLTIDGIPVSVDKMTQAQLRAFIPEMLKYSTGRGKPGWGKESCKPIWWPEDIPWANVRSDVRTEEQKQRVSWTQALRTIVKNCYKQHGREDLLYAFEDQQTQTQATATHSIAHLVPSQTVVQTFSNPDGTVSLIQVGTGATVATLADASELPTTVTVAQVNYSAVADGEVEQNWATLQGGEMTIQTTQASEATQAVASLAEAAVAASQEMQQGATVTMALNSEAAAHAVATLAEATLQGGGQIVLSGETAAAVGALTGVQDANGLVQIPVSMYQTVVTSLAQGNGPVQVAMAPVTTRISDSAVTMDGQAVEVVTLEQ
Cellular tumor antigen p53 (Homo sapiens), sequence (P04637 whole entry, looked up): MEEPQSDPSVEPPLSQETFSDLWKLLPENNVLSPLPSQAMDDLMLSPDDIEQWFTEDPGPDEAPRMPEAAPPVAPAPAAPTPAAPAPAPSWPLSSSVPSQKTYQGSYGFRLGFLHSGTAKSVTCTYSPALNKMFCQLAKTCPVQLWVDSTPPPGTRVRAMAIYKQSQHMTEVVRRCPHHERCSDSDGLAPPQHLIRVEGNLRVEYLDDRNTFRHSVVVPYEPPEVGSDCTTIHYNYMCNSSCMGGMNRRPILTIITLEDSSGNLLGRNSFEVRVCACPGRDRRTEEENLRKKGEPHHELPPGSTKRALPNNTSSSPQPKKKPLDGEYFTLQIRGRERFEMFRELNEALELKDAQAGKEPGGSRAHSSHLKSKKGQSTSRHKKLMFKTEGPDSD
Myc proto-oncogene protein (Homo sapiens), sequence (P01106 whole entry, looked up): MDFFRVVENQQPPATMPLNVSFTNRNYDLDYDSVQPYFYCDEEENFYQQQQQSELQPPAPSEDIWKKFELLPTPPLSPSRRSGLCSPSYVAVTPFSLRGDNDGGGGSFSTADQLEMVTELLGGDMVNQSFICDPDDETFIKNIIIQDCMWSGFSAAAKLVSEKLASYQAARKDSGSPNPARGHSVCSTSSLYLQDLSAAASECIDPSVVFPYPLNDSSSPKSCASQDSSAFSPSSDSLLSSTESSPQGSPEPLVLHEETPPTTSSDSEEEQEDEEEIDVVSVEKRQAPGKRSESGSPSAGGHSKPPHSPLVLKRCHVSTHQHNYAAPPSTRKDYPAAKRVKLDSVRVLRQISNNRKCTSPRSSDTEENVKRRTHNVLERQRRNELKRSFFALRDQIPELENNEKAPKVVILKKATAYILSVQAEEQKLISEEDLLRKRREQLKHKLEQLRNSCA
Bile acid receptor (Homo sapiens), sequence (Q96RI1 whole entry, looked up, the tested form may be a part): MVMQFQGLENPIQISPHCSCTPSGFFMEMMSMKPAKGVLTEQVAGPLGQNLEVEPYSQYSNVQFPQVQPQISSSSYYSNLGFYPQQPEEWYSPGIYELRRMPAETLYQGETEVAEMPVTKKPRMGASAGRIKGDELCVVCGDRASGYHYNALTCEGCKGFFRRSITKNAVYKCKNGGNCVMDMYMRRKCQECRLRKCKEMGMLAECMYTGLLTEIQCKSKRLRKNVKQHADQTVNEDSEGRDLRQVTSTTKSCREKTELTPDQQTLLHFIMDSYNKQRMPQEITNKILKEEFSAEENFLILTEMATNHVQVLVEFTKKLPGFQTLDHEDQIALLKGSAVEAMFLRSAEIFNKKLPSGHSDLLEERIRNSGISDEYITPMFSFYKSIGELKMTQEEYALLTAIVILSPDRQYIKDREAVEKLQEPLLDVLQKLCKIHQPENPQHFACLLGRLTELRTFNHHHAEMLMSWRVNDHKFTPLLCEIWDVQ
Hepatocyte nuclear factor 4-alpha (Homo sapiens), sequence (P41235 whole entry, looked up): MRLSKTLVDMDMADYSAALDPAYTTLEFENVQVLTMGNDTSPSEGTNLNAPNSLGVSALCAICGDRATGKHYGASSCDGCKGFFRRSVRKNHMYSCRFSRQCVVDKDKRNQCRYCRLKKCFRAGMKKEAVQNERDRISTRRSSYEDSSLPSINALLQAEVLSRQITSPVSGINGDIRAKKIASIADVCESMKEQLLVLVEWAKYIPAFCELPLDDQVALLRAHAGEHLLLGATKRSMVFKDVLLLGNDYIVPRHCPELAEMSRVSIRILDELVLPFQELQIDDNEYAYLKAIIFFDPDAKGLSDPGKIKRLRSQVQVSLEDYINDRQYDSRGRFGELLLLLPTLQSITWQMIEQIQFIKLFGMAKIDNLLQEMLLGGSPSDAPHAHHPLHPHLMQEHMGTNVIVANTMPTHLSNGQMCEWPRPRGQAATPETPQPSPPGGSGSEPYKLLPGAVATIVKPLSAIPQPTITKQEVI
Nuclear receptor subfamily 4 group A member 2 (Homo sapiens), sequence (P43354 whole entry, looked up, the tested form may be a part): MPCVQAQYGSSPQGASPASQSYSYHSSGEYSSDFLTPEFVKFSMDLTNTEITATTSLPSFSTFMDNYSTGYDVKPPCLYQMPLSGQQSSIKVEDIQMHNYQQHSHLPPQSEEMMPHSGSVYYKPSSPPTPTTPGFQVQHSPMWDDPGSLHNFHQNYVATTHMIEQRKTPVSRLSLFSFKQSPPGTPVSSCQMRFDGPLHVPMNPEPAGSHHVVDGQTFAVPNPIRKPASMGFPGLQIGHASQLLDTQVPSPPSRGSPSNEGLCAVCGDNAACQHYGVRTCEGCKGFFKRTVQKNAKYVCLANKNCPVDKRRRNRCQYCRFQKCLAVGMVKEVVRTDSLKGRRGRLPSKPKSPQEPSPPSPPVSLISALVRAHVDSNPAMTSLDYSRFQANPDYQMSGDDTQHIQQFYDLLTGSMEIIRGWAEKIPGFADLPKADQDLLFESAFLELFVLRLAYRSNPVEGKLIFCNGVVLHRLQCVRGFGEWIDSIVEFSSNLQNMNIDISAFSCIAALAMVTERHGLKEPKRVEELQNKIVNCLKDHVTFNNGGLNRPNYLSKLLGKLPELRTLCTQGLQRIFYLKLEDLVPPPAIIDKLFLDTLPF

CN(C)CCCN(C)CCCN(C)C
not listed: [14] | [15] | [16] | [17] | [18] | [19] | [20]
inactive: all other assays above

O=[Si]=O
not listed: [1] | [20]
inactive: all other assays above

O=C1NC(=O)C(c2ccccc2)(c2ccccc2)N1
not listed: [1] | [6] | [9] | [14] | [19]
inactive: all other assays above

COC(=O)[C@H]1[C@H]2C[C@@H]3c4[nH]c5cc(OC)ccc5c4CCN3C[C@H]2C[C@@H](OC(=O)c2cc(OC)c(OC)c(OC)c2)[C@@H]1OC
active: [7] 45.5 µM | [9] 22.9 µM | [10] 10.4 µM | [11] 23.2 µM | [12] 11.4 µM | [13] 25.7 µM
not listed: [1] | [6] | [14] | [15] | [18]
inactive: all other assays above

COC(=O)CCC(=O)OC
not listed: [14] | [15] | [16] | [17] | [18] | [19] | [20]
inactive: all other assays above

CCCCCCCCCCCCCCCCO
not listed: [1] | [9] | [14] | [17] | [18]
inactive: all other assays above

Cc1ccc(C(C)(C)C)c(O)c1
active: [4] 141 µM | [5] 100 µM | [6] 164 µM | [7] 65.3 µM | [8] 144 µM | [9] 182 µM | [10] 27.6 µM | [11] 32.6 µM | [12] 34.6 µM
inactive: [1] | [16] | [2] | [3] | [13]

O=C(N[C@@H](c1ccccc1)[C@@H]1CCCCN1)c1cccc(C(F)(F)F)c1Cl
inactive: [1] | [14] | [16] | [2] | [4] | [12] | [13] | [19]
active: [3] 56.9 µM | [5] 54 µM | [6] 53.2 µM | [8] 22.6 µM | [10] 20 µM | [11] 20 µM

— PubChem BioAssay (EPA / NIEHS)
